Consider 24 molecules from PubChem BioAssay (NCATS).

Results filed as inconclusive are left out. Activity calls are given as the source filed them. Calls come from the whole dose curve; as a rule, active = well fitted curve in the direction sought with a large enough effect; inconclusive = small, poorly fitted or top-dose-only effect, or another doubt; inactive = no such curve, though single readings can be large; an effect the other way counts as inactive or inconclusive.

The nature of test [1]: qHTS of pediatric cancer cell lines to identify multiple opportunities for drug repurposing: Primary screen for SK-N-MC cells (AID 1347093). Note: potency is the fitted concentration of half-maximal effect. The essentials: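 Metabolically active cells were quantified by ATP-dependent luminescence (CellTiter-Glo, 15 min at room temperature) following 48 h treatment. Cells had been plated at 500-1,000 per well and settled for 5 h beforehand.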
Background: In qHTS, concentration-response curves come from the screen itself.

Test [2] is described as follows: qHTS of pediatric cancer cell lines to identify multiple opportunities for drug repurposing: Primary screen for BT-37 cells (AID 1347094). Note: potency is the fitted concentration of half-maximal effect. The essentials: (§1)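 Cells seeded at 500-1,000 cells/well in growth media, rested 5 hours at 37 degrees C, 5% CO2, then dosed; MIPE compounds at 11-point (from 0.78 nM) and NPC at 8-point (from 0.59 nM) final concentrations. Viability by CellTiter-Glo luminescence after 48 hours.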

A short description of test [3]: qHTS of pediatric cancer cell lines to identify multiple opportunities for drug repurposing: Primary screen for NB-EBc1 cells (AID 1347095). A digest of the protocol:
as §1

The nature of test [4]: qHTS of pediatric cancer cell lines to identify multiple opportunities for drug repurposing: Primary screen for U-2 OS cells (AID 1347096). Note: nearly all actives have a fitted effect of over 50% in size. The essentials:
(§2)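 Cells (500-1,000/well) in growth media were settled 5 h at 37 degrees C, then given compounds for 48 h. Viability was read as CellTiter-Glo luminescence. Primary runs used MIPE at 11 points (0.78 nM-46 µM) and NPC at 8 points (0.59 nM-46 µM); follow-ups used 11 points.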

The nature of test [5]: qHTS of pediatric cancer cell lines to identify multiple opportunities for drug repurposing: Primary screen for Saos-2 cells (AID 1347097). Note: nearly all actives have a fitted effect of over 40% in size. Note: potency is the fitted concentration of half-maximal effect. The essentials: as §1
Test [6] can be described thus: qHTS of pediatric cancer cell lines to identify multiple opportunities for drug repurposing: Primary screen for SK-N-SH cells (AID 1347098). Note: nearly all actives have a fitted effect of over 65% in size. Note: potency is the fitted concentration of half-maximal effect. A digest of the protocol: (§3)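 Cells (500-1,000/well) rested 5 h, then received compounds for 48 h; metabolically active cells were measured by CellTiter-Glo luminescence. Final concentrations spanned up to 46 µM (MIPE, 11-point) or 0.59 nM-46 µM (NPC, 8-point) in primary screens, 11-point in follow-ups.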

The nature of test [7]: qHTS of pediatric cancer cell lines to identify multiple opportunities for drug repurposing: Primary screen for NB1643 cells (AID 1347099). Note: nearly all actives have a fitted effect of over 50% in size. A digest of the protocol:
as §1

Test [8] in a line: qHTS of pediatric cancer cell lines to identify multiple opportunities for drug repurposing: Primary screen for LAN-5 cells (AID 1347100). The essentials:
as §2

Test [9] in a line: qHTS of pediatric cancer cell lines to identify multiple opportunities for drug repurposing: Primary screen for Rh18 cells (AID 1347102). Note: nearly all actives have a fitted effect of over 65% in size. A digest of the protocol: as §2
The nature of test [10]: qHTS of pediatric cancer cell lines to identify multiple opportunities for drug repurposing: Primary screen for BT-12 cells (AID 1347101). Note: nearly all actives have a fitted effect of over 25% in size. Note: potency is the fitted concentration of half-maximal effect. The essentials:
as §3

As for `CC(=O)CC/C=C(\C)CC/C=C(\C)CC/C=C(\C)CCC=C(C)C`, the Potency result in test [1], in test [2], in [3], in test [4], in test [5] and in [6] was “inactive” throughout. For the same molecule, the Potency entry in test [7], in test [8] and in [9] was “inactive” in each case.
Consider `CC(C)(C)c1ccc(C(=O)CCCCl)cc1`, for which the Potency entry in test [1], in test [2], in test [3], in [4], in [5] and in test [6] was “inactive” in each case. For the same molecule, the Potency result in [7], in [8] and in [9] was “inactive” throughout.
Turning to `CC(C)NC(=O)c1ccc(C=O)cc1`, the Potency result in test [1], in test [2], in test [3], in test [4], in test [5] and in test [6] was “inactive” each time. Also, the Potency result in test [7], in [8] and in test [9] was “inactive” throughout.
Take `Cc1nc2n(c(=O)c1CCN1CCC(C(=O)c3ccc(F)cc3)CC1)CCS2`: the Potency result in test [1], in test [2], in test [3], in test [4], in [5] and in test [6] was “inactive” in each case. In addition, the Potency result in [7], in test [8] and in [9] was “inactive” throughout.
As to `COC(=O)c1cc(Cl)c(NC(C)=O)cc1OC`, the Potency result in test [1], in test [2], in test [3], in test [4], in test [5] and in [6] was “inactive” each time. The Potency result in [7], in test [8] and in test [9] was “inactive” in each case.
As for `CC(=O)c1ccc(O)c(C(N)=O)c1`, the Potency entry in test [1], in test [2], in [3], in [4], in test [5] and in test [6] was “inactive” throughout. Moreover, the Potency result in test [8], in [10] and in test [9] was “inactive” each time.
Regarding `COc1ccc2c(c1)c(CC(=O)OC/C=C(\C)CC/C=C(\C)CCC=C(C)C)c(C)n2C(=O)c1ccc(Cl)cc1`, the Potency entry in test [1], in test [2], in test [3], in test [4], in test [5] and in test [6] was “inactive” each time. For the same molecule, the Potency result in test [7], in test [8] and in test [9] was “inactive” in each case.
`CCCCCN(CCCOC)C(=O)C(CCC(=O)O)NC(=O)c1ccc(Cl)c(Cl)c1` (configuration not stated): the Potency entry in [1], in test [2], in [3], in test [4], in test [5] and in [6] was “inactive” each time. For the same molecule, the Potency entry in test [7], in [8] and in test [9] was “inactive” throughout.
As to `COc1ccc(CCC(C)=O)cc1`, the Potency entry in [1], in [2], in test [3], in test [4], in test [5] and in [6] was “inactive” throughout. The Potency result in test [8], in [10] and in test [9] was “inactive” in each case.
In the case of `CC(C)(C)c1nnc(NS(=O)(=O)c2ccccc2)s1`, the Potency result in [1], in test [2], in test [3], in [4], in [5] and in [6] was “inactive” throughout. Also, the Potency result in test [7], in test [8] and in [9] was “inactive” in each case.
In the case of `N#Cc1cc(NC(=O)C(=O)O)c(Cl)c(NC(=O)C(=O)O)c1`, the Potency entry in [1], in test [2], in [3], in test [4], in [5] and in [6] was “inactive” throughout. The Potency result in [7], in test [8] and in test [9] was “inactive” throughout.
For the molecule `COc1cc(/C=C/C(N)=O)cc(OC)c1OC`, the Potency result in test [1], in test [3], in test [4], in test [5], in [6] and in test [8] was “inactive” in each case. Further, the Potency entry in test [10] and in test [9] was “inactive” throughout. In addition, in test [2], the Potency was 1 nM (active).
`CCOC(=O)NNc1nncc2ccccc12`: the Potency result in [1], in [2], in [3], in test [4], in test [5] and in [6] was “inactive” each time. Moreover, the Potency entry in test [8], in [10] and in test [9] was “inactive” in each case.
As for `CC(C)(C)C(=O)OCOC(=O)C1N2C(=O)CC2S(=O)(=O)C1(C)C` (configuration not stated), the Potency entry in test [1], in test [2], in test [3], in test [4], in [5] and in [6] was “inactive” each time. Further, the Potency result in test [8], in [10] and in test [9] was “inactive” each time.
`C[C@@H]1C[C@H]2[C@@H]3CCC4=CC(=O)C=C[C@]4(C)[C@@]3(F)[C@@H](O)C[C@]2(C)[C@@]1(O)C(=O)COC(=O)c1ccncc1`: the Potency entry in test [1], in [2], in [3], in test [4], in test [5] and in [6] was “inactive” in each case. In addition, the Potency result in test [8], in test [10] and in test [9] was “inactive” in each case.
As for `O=C(O)c1ccccc1Nc1cc(Cl)ccc1C(=O)O`, the results for the Potency in [1], in [5] and in test [6] were 8.2 µM (active), 9.2 µM (active) and 11.9 µM (active), respectively. Also, the Potency entry in test [2], in test [3], in [4], in test [8], in test [10] and in [9] was “inactive” throughout.
Consider `OC[C@]1(O)OC[C@@H](O)[C@H](O)[C@@H]1O`, for which the Potency entry in test [1], in [2], in test [3], in test [4], in test [5] and in test [6] was “inactive” in each case. In addition, the Potency entry in [7], in [8] and in test [9] was “inactive” each time.
In the case of `C[C@H](CN1CCCC1)C(=O)c1ccc(C(F)(F)F)cc1`, the Potency entry in test [1], in test [2], in test [3], in [4], in [5] and in test [6] was “inactive” each time. Also, the Potency entry in test [7], in [10] and in test [9] was “inactive” throughout.
As for `Cc1ccc(C(=O)Oc2ccc(C(O)CNC(C)(C)C)cc2OC(=O)c2ccc(C)cc2)cc1` (configuration not stated), the figures for the Potency in test [1] and in test [10] were 0.001 µM (active) and 6.17 µM (active), respectively. The Potency entry in test [2], in test [3], in test [4], in test [5], in [6] and in test [8] was “inactive” throughout. For the same molecule, the Potency result in [9] is “inactive”.
Regarding `CCOC(=O)C(=O)CCCCCCl`, the Potency result in test [1], in test [2], in test [3], in test [4], in test [5] and in test [6] was “inactive” throughout. Further, the Potency entry in test [8], in test [10] and in test [9] was “inactive” in each case.
In the case of `CC(C)(C)NCC(O)COc1ccccc1OCC1CCCO1` (configuration not stated), the Potency result in [1], in [2], in [3], in [4], in test [5] and in [6] was “inactive” throughout. Further, the Potency entry in [7], in test [8], in test [10] and in test [9] was “inactive” in each case.
With `Cc1cc(CCCOc2c(C)cc(-c3noc(C(F)(F)F)n3)cc2C)on1`, the Potency result in test [1], in [2], in test [3], in test [4], in test [5] and in [6] was “inactive” in each case. Besides, the Potency result in test [7], in test [8] and in test [9] was “inactive” each time.
Take `O=C1CC2(CCCC2)CC(=O)N1`: the Potency result in test [1], in [2], in test [3], in test [4], in test [5] and in test [6] was “inactive” each time. For the same molecule, the Potency entry in test [7], in test [10] and in [9] was “inactive” in each case.
Take `COc1cc(S(N)(=O)=O)cc(C(=O)O)c1OC`: the Potency result in test [1], in test [2], in test [3], in [4], in [5] and in test [6] was “inactive” throughout. The Potency result in [7], in test [8] and in [9] was “inactive” each time.
